Of roughly 7,900 targets only a part is listed; those with a hit were picked by preference. About 0.6% of all pairs of compound and target were hits. A number with no mark means an inactive call.
Tests used:
Assay in all cases: log2 fold change, soluble protein after heating vs DMSO (PISA); higher = thermal stabilisation; K562 cells, 10 uM, 30 min; active = over 0.2 and 3.5 SD of the protein, either way, in both replicates (recomputed)
[1] = compound: NC(=O)Nc1cc(-c2cccc(F)c2)sc1C(=O)N[C@H]1CCCNC1
Procedure, shortened: (§1)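 Values are thermal stability changes relative to control samples and are taken from duplicates. They are stated as log2 fold changes. Before quantification by TMTpro 16plex LC-MS/MS with equalised channel sums, K562 cells at 2×10^6 cells/mL were treated with 10 μM compound for 30 min, heated in aliquots for 3 min across 48°C-58°C, pooled, extracted in PBS with 0.5% NP-40 at 4°C, and centrifuged at 21,000xg for 90 min to give the soluble supernatant.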

[2] = compound: NC(=O)c1cnc(N[C@@H]2CCCC[C@@H]2N)nc1Nc1cccc(-n2nccn2)c1
Procedure, shortened: as §1

[3] = compound: NC1(c2ccc(-c3nc4ccn5c(=O)[nH]nc5c4cc3-c3ccccc3)cc2)CCC1
Procedure, shortened: as §1

[4] = compound: NCC(=O)Nc1ccc(-n2nc(C(F)(F)F)cc2-c2ccc3c(ccc4ccccc43)c2)cc1
Procedure, shortened: as §1

entinostat = compound: Nc1ccccc1NC(=O)c1ccc(CNC(=O)OCc2cccnc2)cc1 [entinostat]
Procedure, shortened: as §1

vorinostat = compound: O=C(CCCCCCC(=O)Nc1ccccc1)NO [vorinostat]
Procedure, shortened: as §1

citarinostat = compound: O=C(CCCCCCNC(=O)c1cnc(N(c2ccccc2)c2ccccc2Cl)nc1)NO [citarinostat]
Procedure, shortened: as §1

silmitasertib = compound: O=C(O)c1ccc2c(c1)nc(Nc1cccc(Cl)c1)c1ccncc12 [silmitasertib]
Procedure, shortened: as §1

[5] = compound: O=C1NC(=O)C(c2cnc3ccccn23)=C1c1cn2c3c(cc(F)cc13)CN(C(=O)N1CCCCC1)CC2
Procedure, shortened: as §1

[6] = compound: c1cc(OCCN2CCCCC2)cc(-c2n[nH]c3ccc(-c4nnc[nH]4)cc23)c1
Procedure, shortened: as §1

Sequence of UniProt Q9UHN6 (Q9UHN6 whole entry, looked up): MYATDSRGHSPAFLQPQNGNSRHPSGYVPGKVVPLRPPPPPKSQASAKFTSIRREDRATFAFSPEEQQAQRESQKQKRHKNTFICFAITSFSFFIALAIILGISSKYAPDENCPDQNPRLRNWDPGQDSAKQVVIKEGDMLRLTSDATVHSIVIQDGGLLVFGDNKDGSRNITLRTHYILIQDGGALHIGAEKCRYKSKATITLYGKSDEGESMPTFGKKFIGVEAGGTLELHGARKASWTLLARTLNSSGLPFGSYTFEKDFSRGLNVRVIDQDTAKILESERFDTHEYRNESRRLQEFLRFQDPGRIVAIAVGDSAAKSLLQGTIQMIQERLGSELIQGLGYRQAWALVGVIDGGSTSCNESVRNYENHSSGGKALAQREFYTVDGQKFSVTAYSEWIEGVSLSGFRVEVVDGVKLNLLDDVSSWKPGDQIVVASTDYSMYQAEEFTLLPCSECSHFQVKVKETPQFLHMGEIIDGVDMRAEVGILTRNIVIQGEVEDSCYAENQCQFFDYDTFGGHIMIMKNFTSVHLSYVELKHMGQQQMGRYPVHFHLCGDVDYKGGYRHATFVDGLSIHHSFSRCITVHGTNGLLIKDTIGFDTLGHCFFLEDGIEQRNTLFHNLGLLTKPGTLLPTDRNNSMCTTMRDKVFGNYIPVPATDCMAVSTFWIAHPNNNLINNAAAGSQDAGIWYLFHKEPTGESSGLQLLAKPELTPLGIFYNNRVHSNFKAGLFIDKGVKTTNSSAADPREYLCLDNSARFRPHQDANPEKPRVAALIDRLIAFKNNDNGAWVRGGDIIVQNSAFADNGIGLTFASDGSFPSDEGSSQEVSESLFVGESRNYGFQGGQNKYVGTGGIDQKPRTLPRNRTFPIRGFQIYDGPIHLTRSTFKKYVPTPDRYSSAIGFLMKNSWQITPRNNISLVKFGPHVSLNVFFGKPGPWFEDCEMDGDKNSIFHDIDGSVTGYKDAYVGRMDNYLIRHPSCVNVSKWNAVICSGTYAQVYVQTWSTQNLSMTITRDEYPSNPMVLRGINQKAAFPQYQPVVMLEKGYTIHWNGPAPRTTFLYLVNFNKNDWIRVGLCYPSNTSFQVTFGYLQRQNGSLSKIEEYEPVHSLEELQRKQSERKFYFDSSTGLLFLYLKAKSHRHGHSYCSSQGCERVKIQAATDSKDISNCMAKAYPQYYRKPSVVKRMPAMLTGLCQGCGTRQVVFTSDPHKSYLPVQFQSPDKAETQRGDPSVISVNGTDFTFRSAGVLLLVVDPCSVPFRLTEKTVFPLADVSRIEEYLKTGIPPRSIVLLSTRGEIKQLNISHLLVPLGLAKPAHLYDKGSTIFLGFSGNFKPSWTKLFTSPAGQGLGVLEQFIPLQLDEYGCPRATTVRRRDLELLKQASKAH
Sequence of UniProt P11802 (P11802 whole entry, looked up): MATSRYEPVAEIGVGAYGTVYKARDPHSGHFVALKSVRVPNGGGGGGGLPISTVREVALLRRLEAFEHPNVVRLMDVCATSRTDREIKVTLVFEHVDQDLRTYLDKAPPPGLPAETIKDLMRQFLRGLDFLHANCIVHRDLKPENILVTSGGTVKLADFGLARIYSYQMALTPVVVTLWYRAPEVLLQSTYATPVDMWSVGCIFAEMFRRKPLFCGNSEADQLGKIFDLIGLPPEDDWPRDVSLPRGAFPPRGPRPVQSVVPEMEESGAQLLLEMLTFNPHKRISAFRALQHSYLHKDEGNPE
Sequence of UniProt P33552 (P33552 whole entry, looked up): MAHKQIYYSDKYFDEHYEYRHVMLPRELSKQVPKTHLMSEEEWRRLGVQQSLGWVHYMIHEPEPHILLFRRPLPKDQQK
Sequence of UniProt Q7L3B6 (Q7L3B6 whole entry, looked up): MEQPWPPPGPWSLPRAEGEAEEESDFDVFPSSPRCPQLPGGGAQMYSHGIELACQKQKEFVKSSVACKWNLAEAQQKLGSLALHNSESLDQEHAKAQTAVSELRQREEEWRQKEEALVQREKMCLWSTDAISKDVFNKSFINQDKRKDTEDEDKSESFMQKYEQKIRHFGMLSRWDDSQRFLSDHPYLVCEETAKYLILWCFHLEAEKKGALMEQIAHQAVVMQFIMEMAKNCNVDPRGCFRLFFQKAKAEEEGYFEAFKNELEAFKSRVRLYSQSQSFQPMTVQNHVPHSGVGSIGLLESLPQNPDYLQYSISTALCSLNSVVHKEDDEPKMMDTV
Sequence of UniProt P34810 (P34810 whole entry, looked up): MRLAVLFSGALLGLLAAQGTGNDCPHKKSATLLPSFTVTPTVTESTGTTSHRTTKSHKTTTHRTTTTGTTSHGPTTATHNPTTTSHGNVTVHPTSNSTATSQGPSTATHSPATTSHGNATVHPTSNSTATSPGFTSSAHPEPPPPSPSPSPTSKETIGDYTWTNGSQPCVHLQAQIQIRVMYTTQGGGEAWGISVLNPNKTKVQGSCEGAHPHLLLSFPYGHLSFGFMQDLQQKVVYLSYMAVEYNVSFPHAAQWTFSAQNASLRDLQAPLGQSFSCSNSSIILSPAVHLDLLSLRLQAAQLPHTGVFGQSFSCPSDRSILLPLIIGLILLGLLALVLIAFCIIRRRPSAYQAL
Sequence of UniProt Q8N4S0 (Q8N4S0 whole entry, looked up): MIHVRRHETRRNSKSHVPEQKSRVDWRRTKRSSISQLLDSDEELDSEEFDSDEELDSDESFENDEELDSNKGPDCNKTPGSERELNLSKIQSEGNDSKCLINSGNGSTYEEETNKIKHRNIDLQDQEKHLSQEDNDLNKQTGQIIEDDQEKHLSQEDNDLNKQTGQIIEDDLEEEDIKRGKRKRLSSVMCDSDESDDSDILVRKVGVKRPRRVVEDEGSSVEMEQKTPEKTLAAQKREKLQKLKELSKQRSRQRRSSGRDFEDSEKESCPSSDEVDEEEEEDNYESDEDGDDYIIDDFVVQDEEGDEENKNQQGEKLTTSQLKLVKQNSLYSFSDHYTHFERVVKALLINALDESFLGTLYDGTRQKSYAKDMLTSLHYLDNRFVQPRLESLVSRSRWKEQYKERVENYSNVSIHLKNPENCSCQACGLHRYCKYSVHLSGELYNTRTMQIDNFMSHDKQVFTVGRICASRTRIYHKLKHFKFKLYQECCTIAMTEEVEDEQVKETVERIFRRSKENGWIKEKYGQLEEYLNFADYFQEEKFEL
Sequence of UniProt Q96F85 (Q96F85 whole entry, looked up): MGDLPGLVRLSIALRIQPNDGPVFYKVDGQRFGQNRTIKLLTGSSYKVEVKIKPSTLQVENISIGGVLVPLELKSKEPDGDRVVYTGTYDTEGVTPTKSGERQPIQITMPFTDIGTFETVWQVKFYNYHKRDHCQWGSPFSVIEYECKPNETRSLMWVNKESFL
Sequence of UniProt Q7Z4R8 (Q7Z4R8 whole entry, looked up): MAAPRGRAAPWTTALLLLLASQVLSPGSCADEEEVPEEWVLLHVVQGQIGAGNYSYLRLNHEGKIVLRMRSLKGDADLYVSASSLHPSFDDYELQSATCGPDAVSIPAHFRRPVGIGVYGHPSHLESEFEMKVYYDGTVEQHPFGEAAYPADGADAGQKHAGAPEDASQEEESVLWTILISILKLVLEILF
Sequence of UniProt Q5T655 (Q5T655 whole entry, looked up): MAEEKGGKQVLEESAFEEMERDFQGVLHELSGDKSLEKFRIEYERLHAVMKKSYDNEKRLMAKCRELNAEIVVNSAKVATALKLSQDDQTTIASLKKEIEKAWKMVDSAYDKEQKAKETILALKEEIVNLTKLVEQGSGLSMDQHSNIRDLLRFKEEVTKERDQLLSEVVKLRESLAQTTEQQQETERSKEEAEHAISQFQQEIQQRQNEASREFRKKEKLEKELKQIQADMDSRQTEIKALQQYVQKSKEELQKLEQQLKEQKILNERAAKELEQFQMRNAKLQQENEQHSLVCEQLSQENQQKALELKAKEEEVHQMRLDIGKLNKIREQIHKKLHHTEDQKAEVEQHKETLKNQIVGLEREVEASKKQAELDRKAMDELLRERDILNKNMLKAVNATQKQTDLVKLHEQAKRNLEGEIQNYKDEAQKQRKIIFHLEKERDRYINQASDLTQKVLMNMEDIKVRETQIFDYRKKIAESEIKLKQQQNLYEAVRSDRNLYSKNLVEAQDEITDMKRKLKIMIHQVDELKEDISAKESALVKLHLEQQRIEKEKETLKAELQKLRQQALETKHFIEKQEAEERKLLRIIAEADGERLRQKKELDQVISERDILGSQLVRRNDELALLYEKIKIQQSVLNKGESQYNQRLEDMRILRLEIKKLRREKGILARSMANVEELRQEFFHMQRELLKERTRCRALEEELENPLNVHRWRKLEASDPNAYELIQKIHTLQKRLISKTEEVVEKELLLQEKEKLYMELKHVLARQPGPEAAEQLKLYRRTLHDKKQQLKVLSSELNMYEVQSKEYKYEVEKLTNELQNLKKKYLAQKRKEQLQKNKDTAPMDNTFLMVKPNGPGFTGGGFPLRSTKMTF
Sequence of UniProt P30281 (P30281 whole entry, looked up): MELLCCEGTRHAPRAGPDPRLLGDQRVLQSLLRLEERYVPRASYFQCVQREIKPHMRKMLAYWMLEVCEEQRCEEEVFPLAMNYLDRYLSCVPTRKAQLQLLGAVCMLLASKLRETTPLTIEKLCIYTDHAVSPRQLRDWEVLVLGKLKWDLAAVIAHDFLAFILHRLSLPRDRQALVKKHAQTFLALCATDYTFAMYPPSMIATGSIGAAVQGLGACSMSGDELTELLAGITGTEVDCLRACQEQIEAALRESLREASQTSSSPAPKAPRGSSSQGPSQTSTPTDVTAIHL
Sequence of UniProt O75956 (O75956 whole entry, looked up): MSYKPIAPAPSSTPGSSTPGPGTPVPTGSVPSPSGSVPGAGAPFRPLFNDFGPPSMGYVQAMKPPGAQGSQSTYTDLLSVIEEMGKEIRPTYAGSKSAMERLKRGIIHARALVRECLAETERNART
Sequence of UniProt P51636 (P51636 whole entry, looked up): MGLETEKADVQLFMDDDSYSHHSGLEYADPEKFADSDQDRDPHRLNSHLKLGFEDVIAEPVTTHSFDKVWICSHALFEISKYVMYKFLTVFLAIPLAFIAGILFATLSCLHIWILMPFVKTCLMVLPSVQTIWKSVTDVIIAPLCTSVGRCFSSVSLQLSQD
Sequence of UniProt Q9P0B6 (Q9P0B6 whole entry, looked up): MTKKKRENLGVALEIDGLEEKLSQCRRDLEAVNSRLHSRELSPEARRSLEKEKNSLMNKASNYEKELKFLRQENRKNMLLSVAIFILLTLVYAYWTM

Target | log2 fold change [1] | log2 fold change [2] | log2 fold change [3] | log2 fold change [4] | log2 fold change (entinostat) | log2 fold change (vorinostat) | log2 fold change (citarinostat) | log2 fold change (silmitasertib) | log2 fold change [5] | log2 fold change [6]
CDKN2AIP (UniProt Q9NXV6) | 0.003 | 0.044 | -0.018 | -0.026 | 0.017 | 0.027 | 0.013 | 0.026 | 0.022 | -0.071
COG2 (UniProt Q14746) | -0.07 | -0.513 | -0.487 | – | 0.138 | – | 0.101 | 0.248 | -0.031 | 0.34
CENPE (UniProt Q02224) | 0.127 | 0.731 | – | 0.114 | -0.153 | -0.238 | – | – | – | –
CDKN1B (UniProt P46527) | -0.154 | 0.178 | 0.017 | -0.177 | 0.046 | -0.01 | – | -0.072 | -0.01 | –
CDK4 (UniProt P11802) | 0.015 | -0.293 | -0.074 | 0.02 | -0.006 | – | 0.076 | 0.193 | 0.184 | 0.005
CAV2 (UniProt P51636) | -0.251 | -0.041 | 0.027 | – | -0.088 | 0.147 | – | 0.106 | – | –
CORO2A (UniProt Q92828) | 0.069 | -0.027 | -0.287 (active) | -0.085 | -0.061 | 0.027 | -0.114 | -0.019 | – | -0.212
CETN3 (UniProt O15182) | -0.016 | -0.059 | -0.031 | -0.102 | 0.033 | -0.126 | -0.002 | 0.032 | -0.1 | -0.061
CASP9 (UniProt P55211) | 0.059 | -0.234 | – | -0.111 | -0.098 | 0.045 | 0.05 | – | -0.057 | 0.054
CRMP1 isoform 2 (UniProt Q14194) | -0.121 | 0 | – | -0.099 | -0.055 | 0.193 | – | – | – | –
CPD (UniProt O75976) | 0.002 | 0.032 | -0.101 | -0.008 | 0.016 | 0.019 | 0.018 | 0.032 | -0.034 | -0.111
CHD3 isoform 3 (UniProt Q12873) | 0.023 | -0.152 | -0.113 | -0.013 | 0.036 | 0.101 | 0.057 | 0.154 | 0.057 | -0.101
CDC37L1 (UniProt Q7L3B6) | -0.061 | -0.074 | 0.018 | 0.033 | -0.011 | -0.017 | -0.064 | 0.07 | -0.022 | -0.102
CEP128 (UniProt Q6ZU80) | -0.182 | -0.029 | 0.095 | -0.234 | -0.112 | – | -0.087 | -0.191 | – | -0.068
C19orf54 (UniProt Q5BKX5) | 0.098 | 0.004 | – | 0.086 | -0.111 | -0.064 | -0.09 | – | -0.05 | -0.121
CLN5 (UniProt O75503) | -0.133 | -0.41 | -0.858 (active) | – | 0.02 | -0.087 | – | 0.192 | -0.014 | –
C9orf72 (UniProt Q96LT7) | 0.028 | -0.041 | -0.148 | -0.009 | -0.011 | 0.232 | – | -0.067 | -0.011 | –
CCNT2 (UniProt O60583) | -0.045 | 0.042 | 0.054 | – | 0.076 | 0.223 | 0.06 | -0.06 | -0.032 | -0.089
CCNC (UniProt P24863) | -0.032 | -0.105 | -0.017 | -0.033 | 0.04 | -0.039 | – | 0.183 | 0.039 | –
CHPT1 (UniProt Q8WUD6) | 0 | -0.039 | -0.059 | – | 0.062 | 0.066 | 0.002 | -0.042 | -0.049 | 0.019

Target | log2 fold change [1] | log2 fold change [2] | log2 fold change [3] | log2 fold change [4] | log2 fold change (entinostat) | log2 fold change (vorinostat) | log2 fold change (citarinostat) | log2 fold change (silmitasertib) | log2 fold change [5] | log2 fold change [6]
CLN8 (UniProt Q9UBY8) | -0.062 | -0.002 | 0.334 | 0 | 0.058 | -0.061 | 0.064 | 0.075 | – | -0.095
CAB39L (UniProt Q9H9S4) | 0.035 | 0.083 | – | -0.162 | -0.016 | -0.197 | -0.093 | – | -0.043 | -0.101
CSNK2A1 (UniProt P68400) | -0.062 | 0.014 | 0.007 | 0.05 | -0.015 | 0.046 | -0.013 | – | -0.027 | -0.045
CA1 (UniProt E5RIF9) | – | – | – | -0.029 | – | – | – | – | -0.026 | –
CNOT4 isoform 9 (UniProt O95628) | – | -0.115 | -0.077 | 0.11 | – | -0.003 | -0.038 | 0.024 | – | 0.178
CCDC57 (UniProt Q2TAC2) | -0.025 | – | -0.014 | -0.04 | -0.031 | – | 0.008 | -0.038 | -0.002 | -0.11
CRLS1 (UniProt Q9UJA2) | 0.323 (active) | – | 0.027 | 0.06 | 0.151 | -0.005 | 0.012 | 0.017 | – | -0.051
C5orf30 (UniProt Q96GV9) | – | -0.191 | – | – | – | – | – | – | -0.051 | –
CLASP2 (UniProt O75122) | – | -0.049 | 0.046 | – | – | – | 0.143 | 0.083 | – | 0.08
CDK2AP2 (UniProt O75956) | – | -0.05 | 0.14 | – | – | – | 0.009 | -0.094 | -0.062 | -0.1
CEMIP2 (UniProt Q9UHN6) | – | 0.072 | -0.243 | -0.072 | – | 0.038 | 0.124 | 0.057 | 0.034 | -0.078
COMMD1 (UniProt Q8N668) | -0.043 | – | 0.051 | -0.069 | 0.008 | -0.032 | 0.039 | -0.021 | -0.018 | -0.065
CLN3 (UniProt Q13286) | – | – | -0.112 | -0.124 | – | – | 0.042 | 0.025 | 0.072 | -0.033
CCDC82 (UniProt Q8N4S0) | – | -0.083 | -0.146 | -0.063 | – | – | 0.023 | 0.047 | -0.169 | 0.046
CCM2 isoform 2 (UniProt Q9BSQ5) | -0.103 | – | -0.09 | -0.067 | 0.326 (active) | -0.038 | -0.073 | 0.048 | -0.136 | 0.069
CCNL1 (UniProt Q9UK58) | – | – | -0.224 | – | – | – | – | -0.173 | – | –
CRTC1 isoform 2 (UniProt Q6UUV9) | -0.132 | -0.151 | – | 0.01 | 0.044 | 0.012 | – | – | -0.371 | –
C6orf120 (UniProt Q7Z4R8) | 0.068 | – | – | -0.018 | 0.083 | – | 0.031 | – | – | -0.141
CASK (UniProt O14936) | – | 0.026 | – | – | – | – | – | – | – | –
CRTC3 (UniProt Q6UUV7) | -0.754 (active) | – | -0.007 | 0.001 | 0.057 | – | – | 0.098 | 0.025 | –

Target | log2 fold change [1] | log2 fold change [2] | log2 fold change [3] | log2 fold change [4] | log2 fold change (entinostat) | log2 fold change (vorinostat) | log2 fold change (citarinostat) | log2 fold change (silmitasertib) | log2 fold change [5] | log2 fold change [6]
CKS2 (UniProt P33552) | – | -0.021 | -0.039 | – | – | 0.28 | -0.092 | 0.065 | – | -0.071
CS (UniProt F8VU34) | – | – | – | – | – | – | -0.298 | – | – | -0.393
CAD (UniProt H7BZB3) | – | 0.124 | – | – | – | – | – | – | – | –
CLCN5 isoform 2 (UniProt P51795) | – | – | – | 0.004 | – | 0.062 | 0.045 | – | – | -0.114
CFAP58 (UniProt Q5T655) | – | – | 0.028 | – | – | 0.018 | -0.357 | -0.008 | – | 0.392
COMMD3-BMI1 (UniProt R4GMX3) | 0.003 | 0.076 | – | – | -0.062 | 0.109 | – | – | -0.012 | –
CEBPZOS (UniProt A8MTT3) | – | 0.022 | -0.124 | 0.028 | – | -0.03 | -0.011 | 0.018 | – | -0.056
CD68 (UniProt P34810) | 0.039 | – | -0.106 | – | -0.33 | – | – | 0.07 | – | –
CFAP47 (UniProt Q6ZTR5) | – | 0.022 | – | -0.024 | – | – | -0.042 | – | -0.025 | -0.008
CSNK1A1 isoform 3 (UniProt P48729) | – | – | -0.204 | – | – | – | – | 0 | – | –
CNRIP1 (UniProt Q96F85) | – | – | 0.258 | – | – | – | – | -0.13 | 0.738 (active) | –
CARD9 (UniProt Q9H257) | – | 0.37 | – | – | – | – | – | – | – | –
CCDC187, A0A1W2PQX5 | – | -0.147 | – | – | – | -0.042 | – | – | -0.048 | –
CLINT1 (UniProt Q14677) | – | 0.001 | 0.037 | 0.034 | – | – | -0.146 | 0.021 | 0.058 | 0.062
CCND3 (UniProt P30281) | – | -0.204 | -0.001 | 0.184 | – | 0.048 | 0 | 0.28 | 0.069 | 0.183
CREB3L2 (UniProt Q70SY1) | – | -0.102 | -0.074 | 0.035 | – | – | – | 0.023 | -0.076 | –
CASP7 isoform 3 (UniProt P55210) | – | – | – | – | – | 0.044 | -0.058 | – | -0.048 | 0.021
CCDC167 (UniProt Q9P0B6) | 0.014 | – | 0.046 | – | 0.031 | 0.008 | -0.014 | 0.135 | 0.038 | 0.009
CD84 (UniProt Q9UIB8) | -0.182 | -0.036 | – | – | 0.234 | – | – | – | 0.084 | –

Source: the supplement of paper PMC10849652
